In PubChem BioAssay (NCI):
This is part of a sample that, as a whole, favours compounds with a hit. Of some 79,000 tested, about 15% had one in any assay. Cut-off read from the data, not from the text of the source: active = growth inhibition above about 70%; inactive = the rest.

How the values were obtained:
[1] = NCI Yeast Anticancer Drug Screen. Data for the rad50 strain (AID 155);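 note: 0% = growth of vehicle-only cultures of the same strain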; conditions: S. cerevisiae rad50 strain growth inhibition; at 50.0 µM; hits give high values
Outline: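 Relative growth inhibition (compound vs vehicle) was measured in yeast with a defined repair-gene alteration.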

[2] = NCI Yeast Anticancer Drug Screen. Data for the mec2-1 strain (AID 157); conditions: S. cerevisiae mec2-1 strain, at 50.0 µM, hits give high values
Outline: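 Each compound was tested on mec2-1 yeast, a strain altered in DNA damage repair or cell cycle control. Growth inhibition is reported relative to vehicle.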

[3] = NCI Yeast Anticancer Drug Screen. Data for the sgs1 mgt1 strain (AID 161);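 note: 0% = growth of cultures given vehicle only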; conditions: S. cerevisiae sgs1 mgt1 strain, at 50.0 µM, hits give high values
Outline: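 Inhibition of yeast growth, normalised to vehicle-treated controls, is reported for a strain bearing genetic alterations in DNA damage repair.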

[4] = NCI Yeast Anticancer Drug Screen. Data for the cln2 rad14 strain (AID 165);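 note: 0% = growth equal to vehicle treated cultures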; conditions: S. cerevisiae cln2 rad14 strain, at 50.0 µM, hits give high values
Outline: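 Test compounds were added to cln2 rad14 yeast cultures; inhibition of growth was then determined by comparison with vehicle treatment.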

[5] = NCI Yeast Anticancer Drug Screen. Data for the bub3 strain (AID 167); conditions: S. cerevisiae bub3 mutant strain, at 50.0 µM, hits give high values
Outline: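 Screening used yeast with an engineered genetic alteration affecting cell cycle control. Compound-exposed cultures were compared with vehicle cultures, and reduced growth was taken as inhibition.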

[6] = NCI Yeast Anticancer Drug Screen. Data for the mlh1 rad18 strain (AID 175); conditions: S. cerevisiae mlh1 rad18 strain growth inhibition; at 50.0 µM; hits give high values
Outline: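 Inhibition values reflect reduced growth of mutant yeast versus vehicle-treated controls following compound exposure; the mutations affect DNA damage repair.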

Measured: growth inhibition

S=C1N(c2ccccc2)CCN1c1ccccc1
inactive: [1] -15.2% | [2] -14.9% | [3] -21.9% | [4] -17.2% | [5] -18.9% | [6] -2.65%

CN(C)C(=O)Nc1ccc2c(c1)OCO2
inactive: [1] 0.8% | [2] 8.6% | [3] -1.4% | [4] -31.9% | [5] -13.2% | [6] 9.45%

O=C(O)C1CC(Cl)C(O)C(Cl)C1 (stereo unspecified)
inactive: [1] -6.9% | [2] 8.4% | [3] 8.95% | [4] -56.3% | [5] -6.65% | [6] 9%

CN(C)C1=NC(c2ccccc2)(c2ccccc2)C(=O)N1
inactive: [1] -17.4% | [2] -8.15% | [3] -3.15% | [4] -40.5% | [5] -6.35% | [6] -23.4%

Cc1ccc(S(=O)(=O)N(Cc2cccc([N+](=O)[O-])c2)c2ccc(C(=O)O)cc2)cc1
inactive: [1] 8.45% | [2] 4.55% | [3] 0.8% | [4] -12.7% | [5] 5.95% | [6] 21.1%

O=[N+]([O-])c1ccc(/C=C/c2ccc([N+](=O)[O-])cc2S(=O)(=O)O)c(S(=O)(=O)O)c1
inactive: [1] 25.8% | [2] -9.6% | [3] 30.8% | [4] 5.45% | [5] 32.9% | [6] 32%

Oc1ccc(Cl)cc1CN1CCOCC1
inactive: [1] 31.3% | [2] 11.6% | [3] 36.1% | [4] 21.5% | [5] 13.3% | [6] 34.5%

CCOC(=O)c1ccc(NCc2nc3c([nH]2)c(=O)n(C)c(=O)n3C)cc1
inactive: [1] -0.95% | [2] -1.45% | [3] -1.35% | [4] -54.1% | [5] -14.2% | [6] 1.65%

CC(=O)OCC1OC(n2cnc3c(N)ncnc32)C2OC(C)(C)OC12 (stereo unspecified)
inactive: [1] 11.4% | [2] -30.2% | [3] -19.1% | [4] 1.45% | [5] -1.9% | [6] -12.8%

N#Cc1ccc(OC(=O)Nc2ccccc2Cl)cc1
inactive: [1] 0.5% | [2] -8.6% | [3] 21.4% | [4] 26.4% | [5] 15.4% | [6] 13.8%

COc1ccc(C(c2cc3c(cc2O)OCO3)N2CCCC2)cc1 (stereo unspecified)
inactive: [1] 17% | [2] -0.5% | [3] 15.9% | [4] -25.1% | [5] 12.1% | [6] 21.2%

CN(C)CCCSc1n[nH]c(=O)[nH]c1=O
inactive: [1] 6.4% | [2] 2.5% | [3] -11.3% | [4] -19.7% | [5] 1.6% | [6] -10.1%

CCCCCCCCN(C)/N=N/c1nc[nH]c1C(N)=O
inactive: [1] 20.7% | [2] -4.7% | [3] 15.1% | [4] 17.6% | [5] 17.8% | [6] 24.4%

CC(=O)Nc1cc(Cl)cc2c1[nH]c(=O)c1ccccc12
inactive: [1] 9.75% | [2] 5.35% | [3] -2% | [4] -7% | [5] 9.25% | [6] 1.05%

CCOC(=O)Cn1c(C)nc2nn(Cc3ccccc3)cc2c1=O
inactive: [1] -49.7% | [2] -56.1% | [3] -36.2% | [4] -1.35% | [5] -32.9% | [6] -30.8%

Cc1cc(Br)c(NC(=O)c2c(-c3c(Cl)cccc3Cl)noc2C)c(Br)c1
inactive: [1] -3.35% | [2] -16.3% | [3] -8.15% | [4] 4.9% | [5] -11.7% | [6] 4.9%

O=C1c2cccc3cc([N+](=O)[O-])cc(c23)C(=O)N1Cc1ccco1
inactive: [1] 24.6% | [2] 8.85% | [3] 32.2% | [4] 16.8% | [5] 7.65% | [6] 0.95%

O=C1Nc2ccccc2C2Cc3c([nH]c4ccccc34)CC12 (stereo unspecified)
inactive: [1] 47% | [2] 20.1% | [3] 3.8% | [4] 31.1% | [5] 7.4% | [6] 20.9%

O=C1CCC([N+](=O)[O-])C(c2ccccc2Cl)N1 (stereo unspecified)
inactive: [1] 10.7% | [2] -15.9% | [3] 20.1% | [4] -0.9% | [5] 29.7% | [6] 20.5%

O=C1C2=C(OCCO2)C(=O)C2=C1OCO2
inactive: [1] 12.4% | [2] 18.4% | [3] 28% | [4] 7.55% | [5] 12.2% | [6] 4.4%

CCC(=O)OCCC(C)C
inactive: [1] 35.4% | [2] 12.2% | [3] 6.85% | [4] -22.1% | [5] 19.9% | [6] 17.4%
